± gives the standard deviation of the averaged measurements. In all, about 25,000 sequences were measured (“ln(normalized median fluorescence intensity)”: median about 8.9, highest 2% from about 10 on). The list comes from a sample in which the highest values are over-represented; it also holds similar and randomly drawn sequences.
Test system: PfAP2-LT AP2 domain (GST-tagged)
Assay: gcPBM binding intensity (ln(normalized median fluorescence intensity)); higher = stronger DNA binding
Summary of the method: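 Plasmodium falciparum DNA-binding domains carrying a GST tag were expressed in E. coli and applied for 1 h, at about 25 μg on average, to an Agilent 4 × 180k array. The array held primer-extended double-stranded 36-bp intergenic genomic probes together with negative controls, and binding took place in 1× PBS with 1% milk, 0.2 mg/ml BSA, 0.5% salmon testes DNA and 0.03% Triton X-100. An Alexa488 anti-GST antibody detected bound protein, and the array was scanned at 488 nm. Binding intensity is taken as the highest Masliner-normalised natural-log median intensity across replicate spots of either probe orientation.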

| Sequence | gcPBM binding intensity (ln) |
| --- | --- |
| TATTAAGAAGAAAATTCACACATTTGTACCTCTCTT [CACACA_site4822] | 8.86 ± 0.47 |
| TACATATAAAAGTACACACACACACCCATATATATA [CACACA_site941] | 10.1 ± 0.3 |
| CCATAAAAAGGATACACACACACACGCACATATATA [CACACA_site6550] | 9.92 ± 0.11 |
| AATAAAAAGGAACACACACACACACCGATATATATA [CACACA_site5895] | 10.08 ± 0.085 |
| TACATAAATTAAAACACACACACACTAATAAAAAAA [CACACA_site8712] | 9.85 ± 0.18 |
| CACACCCACAGACACACACACACATATATAATATAT [CACACA_site594] | 10.2 ± 0.54 |
| AAAAAAAAAAAAAACACACATACATACATACATATA [CACACA_site4121] | 9.13 ± 0.38 |
| CAAAAAAAATTATACACACACACACCCATATATATA [CACACA_site1044] | 10.04 ± 0.099 |
| TCATCATATTATATATGTACATATATAATAATTTAT [XGTACX_site1625] | 8.62 ± 0.42 |
| TTTTTTTTTTTTTTTTTTTTTTTCTTTATTTTTTTT [CACACA_negctrl_site703] | 8.16 ± 0.43 |
| CACATACACCCATACACACACATATATATTAAGATA [CACACA_site4459] | 9.57 ± 0.38 |
| AGGAGGAACAAACAAAACAATAAAAATTATAATAAA [GTGCAC_negctrl_site206] | 8.78 ± 0.64 |
| AAAAAAAAAAAAAACACACACACACCCATAAATATA [CACACA_site151] | 10.2 ± 0.15 |
| GGTACATACAAACACACACACAAAAAAAAAAAAATA [CACACA_site1577] | 9.65 ± 0.4 |
| TGAACAGACGAGCACACACACACATATATATATATA [CACACA_site1019] | 10.3 ± 0.2 |
| AAAAAAATTAATATGTCAGCACATATATACATACAT [GTGCAC_negctrl_site110] | 8.88 ± 0.41 |
| AAAAAAAAAAAACACACACACACACCCATACATACA [CACACA_site707] | 10.4 ± 0.14 |
| AAAAAAAAAAAACACACACACACACTAGTACATACA [CACACA_site4551] | 10.2 ± 0.3 |
| ATATTCTTTTTATGTGGTACTAATTTTTTTTTTTTA [XGTACX_site3791] | 8.66 ± 0.57 |
| ATTATTTTTTTTGAAGTGCAATATTATTTTTAATCA | 8.46 ± 0.45 |
| TAAAAAATATTATATACACACAGTATAAAAAAAAAT [CACACA_site4012] | 8.95 ± 0.49 |
| TGGGAATAAAAACACACACACACACCGATATATATA [CACACA_site5875] | 10.1 ± 0.41 |
| TATAAATATACACCCACACACATATATAAATAAATA [CACACA_site7717] | 9.65 ± 0.16 |

| Sequence | gcPBM binding intensity (ln) |
| --- | --- |
| AATTGTGCATTATATTGTACACGTGTTGTATATATT [XGTACX_site975] | 9.18 ± 0.33 |
| TTTATATAAATCAAATGTACATATTCCAAATATATA [XGTACX_site8515] | 8.45 ± 0.34 |
| ATATATATATATATATGTACATATTTCTCCATTTTT [XGTACX_site2869] | 9.61 ± 0.39 |
| AAAAAGAAAAAAAACACACACAAATATAAATAAATA [CACACA_site1183] | 9.24 ± 0.49 |
| TATTTATTAAAACACACACACACACCCACAAAATAA [CACACA_site241] | 10.04 ± 0.099 |
| ACAAGACAGATATATACACACATACATACATACATA [CACACA_site7472] | 9.43 ± 0.37 |
| GAAACGATTTAATACACACACGTATTATAGATATAT [CACACA_site6666] | 9.25 ± 0.34 |
| CAAGCACACGGACACACACACACACGCGCACGCACA [CACACA_site6307] | 10.3 ± 0.28 |
| TGAACTCATAGGAAAACACACATATGTGCAATATAT [CACACA_site6231] | 9.12 ± 0.36 |
| AAAAATAACATATAAACACACATATATATATATATA [CACACA_site3802] | 9.825 ± 0.0071 |
| TATATACATATATGTACACACATTACAGATGTACAT [CACACA_site966] | 9.21 ± 0.38 |
| ATTTTTTTTATTTTTTATATAATTTTTTTATATTAT [CACACA_negctrl_site1521] | 8.69 ± 0.5 |
| GGAAAAACCATTCGCACACACACATAATATATAATA [CACACA_site1424] | 9.71 ± 0.31 |
| CATACACCCATACATACACACATACAGATATATATA [CACACA_site5123] | 9.29 ± 0.33 |
| AAAAAAAAAAAAAAGAGTACATTTATTTATATATCT [XGTACX_site2381] | 8.46 ± 0.33 |
| CCATAAAAAGGATACACACACACACCCACATATATA [CACACA_site903] | 10.1 ± 0.32 |
| TGAAAAAAAAAATACACACACGAGTTGTTATACATA [CACACA_site7486] | 9.09 ± 0.43 |
| ATGTAGAGTAATAGTTGTACAAGGTGTATATCTCAT [XGTACX_site6370] | 9.29 ± 0.57 |
| AAGGATATAACATACACACACACACGGATATAAATA [CACACA_site7867] | 10.2 ± 0.37 |
| GATCTACATGAAAGGACACACAAATATATATATATA [CACACA_site84] | 9.62 ± 0.35 |
| TATATTGCCCTTCACACACACACATATATATATATA [CACACA_site2492] | 10 ± 0.13 |
| TTTTATTTATCATACACACACAGAAAAAAAAAAAAA [CACACA_site158] | 8.89 ± 0.32 |
| AACAAATACGGACACACACACACACTAGAAAAAAAA [CACACA_site4442] | 9.82 ± 0.29 |

| Sequence | gcPBM binding intensity (ln) |
| --- | --- |
| TTTTTTTTTTTTTTTTGTACACATAATATGAATAAT [XGTACX_site2661] | 8.57 ± 0.32 |
| TAATAATCCACAAGCACACACACACCCATATATATA [CACACA_site1267] | 9.96 ± 0.13 |
| TACGTAAAAATAGGACGTACTTATTTAGAAACCATA [XGTACX_site2498] | 8.72 ± 0.49 |
| TACTTGTTATTAACATGTACAAAAAAAAAAAAAATT [XGTACX_site1338] | 8.46 ± 0.42 |
| AAAAAAAAAACAAATACACACGCACCCAAAAAAAAA [CACACA_site8166] | 9.61 ± 0.18 |
| TGCACAGACGGACACACACACAACTAAAAAATAATG [CACACA_site5424] | 9.69 ± 0.61 |
| AAAAAAAAATTAAAAACACACATATAAATAAATATA [CACACA_site6845] | 8.76 ± 0.54 |
| ATACAAATTGTTTAAAGTACAAATTACACCTCTTAA [XGTACX_site6888] | 8.62 ± 0.44 |
| AAAATTTTGGAACGTGCACACATATGTAATATATAT [CACACA_site9004] | 9.32 ± 0.37 |
| TATATACACATATATAAACACACAAAAAAAAAAAAA [CACACA_site8626] | 8.89 ± 0.4 |
| AAAAAAAACAGACACACACACAAATATATAAAAATA [CACACA_site1172] | 9.94 ± 0.35 |
| AGTACAGACATAGACACACACACACCCATAAAAAAA [CACACA_site1515] | 9.99 ± 0.45 |
| AATATGAATATCTATACACACACATATATATACACA [CACACA_site8459] | 9.45 ± 0.26 |
| AGTATATATACACAAGGGGAATACATATACAAAATT [TGCATGCA_negctrl_site244] | 9.04 ± 0.46 |
| AAAAAGATAAAATATACATGCATATATAATATACAT [TGCATGCA_site488] | 8.94 ± 0.4 |
| CAAAGGGAAATTAACACACACATATATATATATATA [CACACA_site2453] | 10.3 ± 0.2 |
| CATACAGACATACATACACACATACATACAGACATA [CACACA_site6996] | 9.56 ± 0.35 |
| CGCGCACACGGACACACACACACACGGATATAAATA [CACACA_site7102] | 10 ± 0.4 |
| ATTATAGACACGCGCACACACAACAAAAAAAAAAAA [CACACA_site9180] | 9.73 ± 0.61 |
| AAATTATGTGCCAATACACACACACCGATATATATA [CACACA_site8050] | 9.92 ± 0.21 |
| TATTGCCCTGGACACACACACATATATATATATATA [CACACA_site5389] | 10.2 ± 0.064 |
| TACAAAAGTTAAACATGTACTTAATTATATGTTTTT [XGTACX_site2852] | 8.57 ± 0.44 |
| TTTATAAACAAATGAACACACAAACATATATATATA [CACACA_site5713] | 9.33 ± 0.24 |

| Sequence | gcPBM binding intensity (ln) |
| --- | --- |
| GTACATATATACATTACACACGGTTTGATTTAAAAA [CACACA_site3379] | 8.98 ± 0.41 |
| ATTCTACACGCACATACACACATATAAATATAAATA [CACACA_site7582] | 9.24 ± 0.35 |
| ATAATTAAAATGCTCACACACATAAAAAAAAATTAA [CACACA_site2149] | 8.94 ± 0.46 |
| TTAACTATAATAAAATGTACATATGTAACATATATA [XGTACX_site7790] | 8.66 ± 0.4 |
| AAAAAAAGTAAATGTTGTACTATAATATGTAATATA [XGTACX_site7966] | 8.63 ± 0.55 |
| ATAAATAAATAAGTACATATATATATGTATATATAT [TGCATGCA_negctrl_site223] | 9.05 ± 0.42 |
| TATATAAATAGACACACACACACATATAAATAAATA [CACACA_site7855] | 10 ± 0.34 |
| CAAAAGAAGGTAAACACACACACACCCATACAAAAA [CACACA_site3765] | 10.1 ± 0.43 |
| ACATCAAGCAGACACACACACACACGCACACGCACA [CACACA_site6309] | 10.4 ± 0.17 |
| TTTTTTAAATAATATTGTACAAAAAATGTATAAATA [XGTACX_site3010] | 8.44 ± 0.42 |
| TCTTTGAATTTTTTAACACACACATGGGTGGATATA [CACACA_site8474] | 9.04 ± 0.38 |
| TACACGCATGGACACACACACACACCCATATATATA [CACACA_site4522] | 10.3 ± 0.35 |
| CATACCTATAGACACACACACACACGCACGCACAAA [CACACA_site6374] | 10 ± 0.18 |
| TTTTAAATATGCAGATGTACATTATAATGTTTTATT [XGTACX_site2079] | 8.87 ± 0.47 |
| TTTATTTATTAATACACACACACACGCCCACAAAAT [CACACA_site6253] | 9.995 ± 0.05 |
| TTTTTTTTCAAAAATACAAAAAAAAAAGAAAAAAAC [CACACA_negctrl_site625] | 8.5 ± 0.4 |
| ATTTTAGAATAAATTTTTTACATTAAAAAACTATTT [CACACA_negctrl_site1414] | 8.21 ± 0.54 |
| AATATAAGGATATATACACACATAAATACATACATA [CACACA_site7859] | 9.25 ± 0.45 |
| TACACAGACGGACACACACACACACTAGAAAAAAAA [CACACA_site4435] | 10.1 ± 0.59 |
| CATAAAAATATTAATAAACACACAATCAGATATTGA [CACACA_site9032] | 8.87 ± 0.45 |
| TATATATAGAAACACACACACAAAAAAAAAAAAAAA [CACACA_site1506] | 9.15 ± 0.46 |
